This note sets out measurements from PubChem BioAssay (NCI).

Compounds without any hit were thinned out: in the full panel of roughly 83,000, 20% have a hit.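 Percent growth is the endpoint: 0 to 100 indicates growth inhibition (40 means 60% inhibition), 0 means no net growth, and negative values indicate cell death.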 Values without a mark were called inactive. Activity calls are given as the source filed them. How the source made its calls: active means growth percent below 10; inactive means the rest.

Among the test systems are HCT-15 colon; HT29 colon; SNB-75 CNS; SNB-19 CNS; U251 CNS; PC-3 prostate; SK-MEL-5 melanoma; UACC-62 melanoma; LOX IMVI melanoma; SK-MEL-28 melanoma; SK-MEL-2 melanoma; EKVX NSCLC; SN12C renal; UO-31 renal; TK-10 renal; ACHN renal; CAKI-1 renal; A498 renal; CCRF-CEM leukemia; MOLT-4 leukemia.
Holding throughout (experiment): NCI-60 one-dose screen, 48 h (100 = growth as untreated, 0 = no growth, -100 = all killed)
What all share (conditions): 10 µM unless noted

On to `CCn1cc(C2NC(=O)c3cc(F)ccc3N2)c2cccc(Cl)c21` (stereo not given), for which the growth is 9.89% (active) in the test with HCT-15 colon; 3.35% (active) in the test on HT29 colon; -24.9% (active) with SNB-75 CNS; 34.3% in the test on SNB-19 CNS; -14.2% (active) in the test with U251 CNS; 22.3% in the test with PC-3 prostate. The growth with SK-MEL-5 melanoma was 19.3%; with UACC-62 melanoma, 28.2%; with LOX IMVI melanoma, 16.5%; with SK-MEL-28 melanoma, 58.2%; in the test with SK-MEL-2 melanoma, 17.5%; in the test on EKVX NSCLC, 37.6%. In addition, the growth with SN12C renal was 29.8%; with UO-31 renal, 42.6%; with TK-10 renal, 50.4%; with ACHN renal, 33.5%; with CAKI-1 renal it was 34%; with A498 renal, -11.4% (active). The growth in the test with CCRF-CEM leukemia was 5.2% (active); in the test on MOLT-4 leukemia, 10.8%.
For `CCC(c1cccc(Br)c1)C(C(=O)O)c1ccc(OC)cc1` (stereo not given), the growth with HCT-15 colon is 83.5%; in the test with HT29 colon it was 106%; with SNB-75 CNS it was 96%; with SNB-19 CNS it was 104%; with U251 CNS, 90.4%; with PC-3 prostate, 90.2%. Further, the growth in the test with SK-MEL-5 melanoma was 94.6%; with UACC-62 melanoma, 82.9%; with LOX IMVI melanoma, 95.8%; in the test with SK-MEL-28 melanoma it was 95.8%; with SK-MEL-2 melanoma it was 103%; with EKVX NSCLC, 100%. Moreover, the growth is 105% in the test with SN12C renal; 90.9% with UO-31 renal; 107% with TK-10 renal; 107% in the test on ACHN renal; 93.2% in the test with CAKI-1 renal; 100% with A498 renal. The growth in the test on CCRF-CEM leukemia is 110%; with MOLT-4 leukemia, 111%.
Take `NC(=O)NNC(=O)c1ccccc1`: the growth in the test with HCT-15 colon was 97.6%; in the test with HT29 colon, 113%; with SNB-75 CNS, 85.9%; in the test with SNB-19 CNS, 111%; in the test with U251 CNS, 97.7%; in the test with PC-3 prostate, 96.5%. Besides, the growth in the test with SK-MEL-5 melanoma was 104%; with UACC-62 melanoma it was 104%; in the test with LOX IMVI melanoma, 96.5%; in the test on SK-MEL-28 melanoma it was 117%; in the test on SK-MEL-2 melanoma it was 128%; in the test on EKVX NSCLC it was 96.3%. Moreover, the growth with SN12C renal was 114%; with UO-31 renal, 89.8%; in the test on TK-10 renal, 103%; in the test with ACHN renal, 109%; in the test with CAKI-1 renal, 92.5%; with A498 renal, 124%. Also, the results for the growth in the test on CCRF-CEM leukemia and with MOLT-4 leukemia were 105% and 102%, respectively.
Consider `O=C(CSc1nc(-c2ccc(Cl)cc2)cn1-c1ccc(Cl)cc1)c1ccc(Br)cc1`, for which the growth in the test with HCT-15 colon was 85.2%; in the test with HT29 colon, 66.9%; in the test with SNB-75 CNS it was 44.4%; in the test with SNB-19 CNS, 77.8%; in the test with U251 CNS, 37.5%; with PC-3 prostate, 50.3%. For the same molecule, the growth is 94.9% in the test with SK-MEL-5 melanoma; 72.1% in the test with UACC-62 melanoma; 73.4% in the test on LOX IMVI melanoma; 87.1% in the test with SK-MEL-28 melanoma; 87% in the test on SK-MEL-2 melanoma; 69.1% in the test with EKVX NSCLC. Moreover, the growth in the test on SN12C renal is 62.6%; in the test with UO-31 renal it was 45.5%; in the test with TK-10 renal, 93%; in the test with ACHN renal, 22.4%; with CAKI-1 renal, 78.7%; with A498 renal, 93.8%. Also, the growth was 92.8% in the test on CCRF-CEM leukemia and 90.7% with MOLT-4 leukemia.
In the case of `COc1ccc2c(c1)NC(=O)CN2c1nc(C)nc2ccccc12`, the growth in the test on HCT-15 colon is 9.21% (active); in the test on HT29 colon, 3.4% (active); in the test on SNB-75 CNS, 41.8%; in the test with SNB-19 CNS, 34.4%; in the test with U251 CNS, 16.2%; in the test on PC-3 prostate it was 15.1%. For the same molecule, the growth in the test on SK-MEL-5 melanoma was -34.8% (active); with UACC-62 melanoma it was 35.7%; with LOX IMVI melanoma, 22%; in the test with SK-MEL-28 melanoma it was 59%; in the test on SK-MEL-2 melanoma, 23.5%; in the test on EKVX NSCLC, 30.1%. The growth with SN12C renal is 24.7%; in the test with UO-31 renal it was 26.8%; with TK-10 renal it was 14.8%; with ACHN renal, 26.9%; with CAKI-1 renal it was 29.3%; in the test with A498 renal it was -4.89% (active). Moreover, the growth in the test on CCRF-CEM leukemia is 37.2%; in the test on MOLT-4 leukemia it was 23.7%.
For `CCCCOc1nc2c(C)cccc2cc1C1CNC(=O)c2ccccc2N1` (stereo not given), the growth is 43.4% with HCT-15 colon; 61.4% in the test on HT29 colon; 56.6% in the test on SNB-75 CNS; 47% with SNB-19 CNS; 63.7% in the test with U251 CNS; 40.1% in the test on PC-3 prostate. The growth was 43.4% in the test with SK-MEL-5 melanoma; 29.1% in the test with UACC-62 melanoma; 60.8% with LOX IMVI melanoma; 66.4% in the test on SK-MEL-28 melanoma; 62.8% in the test on SK-MEL-2 melanoma; 61.9% in the test with EKVX NSCLC. Also, the growth in the test on SN12C renal was 70.9%; with UO-31 renal, 67.8%; with TK-10 renal, 98.7%; with ACHN renal, 66.3%; in the test with CAKI-1 renal it was 52.1%; in the test with A498 renal, 55.3%. Besides, the growth with CCRF-CEM leukemia was 34.3%; with MOLT-4 leukemia, 39%.
In the case of `COc1cc(C(=O)N2CCN(C(=O)c3ccco3)CC2)c(N)cc1OCc1ccccc1`, the growth in the test on HCT-15 colon was 101%; in the test with HT29 colon, 107%; with SNB-75 CNS, 96.8%; in the test on SNB-19 CNS, 103%; in the test with U251 CNS, 99.1%; with PC-3 prostate, 98.5%. In addition, the growth in the test on SK-MEL-5 melanoma was 94.9%; in the test with UACC-62 melanoma, 93.8%; with LOX IMVI melanoma, 92.4%; with SK-MEL-28 melanoma it was 114%; in the test with SK-MEL-2 melanoma, 77.6%; in the test on EKVX NSCLC it was 94.6%. Further, the growth is 101% in the test with SN12C renal; 41.9% in the test with UO-31 renal; 107% in the test on TK-10 renal; 99.6% in the test with ACHN renal; 105% with CAKI-1 renal; 105% in the test on A498 renal. In addition, the growth in the test on CCRF-CEM leukemia is 86.4%; with MOLT-4 leukemia, 95.4%.
For the molecule `C=C1C(=O)O[C@H]2[C@H]1CC/C(COC(=O)NCCc1ccc(OC)cc1)=C\CC[C@@]1(C)O[C@@H]21`, the growth is -7.21% (active) in the test with HCT-15 colon; -58.3% (active) with HT29 colon; 79.4% in the test with SNB-75 CNS; 45.8% in the test with SNB-19 CNS; 59.3% with U251 CNS; 45.6% with PC-3 prostate. Further, the growth was 72.3% with SK-MEL-5 melanoma; -46.7% (active) with UACC-62 melanoma; -26.8% (active) in the test with LOX IMVI melanoma; -5.94% (active) in the test with SK-MEL-28 melanoma; 63.4% in the test with SK-MEL-2 melanoma; 53.3% with EKVX NSCLC. In addition, the growth is 11.7% in the test with SN12C renal; -82.8% (active) in the test on UO-31 renal; -7.32% (active) in the test on TK-10 renal; -6.86% (active) in the test on ACHN renal; -2.71% (active) in the test with CAKI-1 renal; 62% in the test on A498 renal. Besides, the growth in the test with CCRF-CEM leukemia is 3.44% (active); in the test with MOLT-4 leukemia, 2.83% (active).
